Compound activity deposited in PubChem BioAssay by Johns Hopkins Ion Channel Center.
KCNQ2 block: blocks the rat KCNQ2 potassium channel | CHO-K1 KCNQ2, FluxOR thallium flux, 20 min; stronger effect = lower value | hit rate 1.1% among 310,000 | B-score at 10 µM | O88943 | AID 2156;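 active means fluorescence ratio B-score at most minus 3 library SDs, with starting brightness B-score within 2 library SDs, cut at about -5.5 in these data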
Target sequence (O88943 whole entry, looked up): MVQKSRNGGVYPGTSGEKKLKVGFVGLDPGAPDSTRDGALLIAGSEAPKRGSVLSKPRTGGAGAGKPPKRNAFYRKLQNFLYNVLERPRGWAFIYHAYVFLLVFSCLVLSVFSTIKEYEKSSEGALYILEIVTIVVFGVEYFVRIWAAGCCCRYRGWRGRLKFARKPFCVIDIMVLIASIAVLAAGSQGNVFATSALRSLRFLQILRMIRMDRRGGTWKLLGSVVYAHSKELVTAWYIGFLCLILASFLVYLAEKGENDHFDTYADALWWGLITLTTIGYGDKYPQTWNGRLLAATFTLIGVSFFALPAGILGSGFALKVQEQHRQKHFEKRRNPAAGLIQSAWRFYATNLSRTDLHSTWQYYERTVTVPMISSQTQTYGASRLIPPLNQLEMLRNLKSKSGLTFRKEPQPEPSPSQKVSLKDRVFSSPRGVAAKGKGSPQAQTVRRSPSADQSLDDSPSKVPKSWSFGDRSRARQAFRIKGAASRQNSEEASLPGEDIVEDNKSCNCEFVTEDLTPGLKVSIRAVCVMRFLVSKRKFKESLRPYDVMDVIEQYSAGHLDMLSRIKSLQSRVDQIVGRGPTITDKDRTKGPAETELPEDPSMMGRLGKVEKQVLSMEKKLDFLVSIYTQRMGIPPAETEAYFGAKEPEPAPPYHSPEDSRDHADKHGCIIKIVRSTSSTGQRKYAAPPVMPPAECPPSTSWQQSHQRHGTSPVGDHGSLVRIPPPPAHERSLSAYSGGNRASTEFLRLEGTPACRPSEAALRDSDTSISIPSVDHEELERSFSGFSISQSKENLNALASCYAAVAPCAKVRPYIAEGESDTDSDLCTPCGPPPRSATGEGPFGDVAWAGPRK
KCNQ2 enhance: enhances the rat KCNQ2 potassium channel; hit rate 0.54% among 310,000; CHO-K1 KCNQ2, FluxOR thallium flux fluorescence; stronger effect = higher value; O88943; B-score at 10 µM;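 active means fluorescence ratio B-score at least 3 SD of library B-scores, with initial fluorescence B-score within 3 of them, cut at about 5.3 in these data; same plate scores as AID 2156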;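 further: B-score of peak minus minimum over baseline fluorescence ratio after K+ and Tl+ stimulus; positive B-score means potentiation of KCNQ2 with more thallium influx and brighter signal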
An asterisk follows results filed as active; i = inactive; / = no result given. Sampled rows, rich in hits. Any-hit rate of the full collection: about 1.6%.

SMILES	KCNQ2 block	KCNQ2 enhance
CC(C)c1ccccc1-n1c(SCc2cc(=O)oc3ccc4ccccc4c23)nnc1-c1cccnc1	i	/
CS(=O)(=O)N(CC(=O)N1CCc2ccccc2C1)Cc1ccc(F)cc1	i	/
Cc1ccc(-n2c(SCC(N)=O)nc3c(c2=O)C2(CCCC2)Cc2ccccc2-3)cc1	-5.6*	-5.6
COc1ccc(-c2nnc(SC(C)C(=O)NCc3ccc4c(c3)OCO4)n2Cc2ccco2)cc1 (stereo unspecified)	-8.2*	-8.2
Cn1c(CNc2ccc(Cl)cc2)nnc1SCc1ccccc1	i	/
CCN1/C(=C/c2ccc3ccccc3[n+]2CC)C=Cc2ccccc21	-15*	-15
O=C(NCc1cccnc1)/C(=C/c1ccc(-c2ccc(Cl)cc2)o1)S(=O)(=O)c1ccccc1	-6.2*	-6.2
COc1ccc(-c2csc3ncnc(N4CCN(S(=O)(=O)c5ccc(Cl)s5)CC4)c23)cc1	-7.5*	-7.5
COC(=O)c1ccc(Oc2nc(NC(C)C)nc(NC(C)C)n2)cc1	i	/
CCCCCNC(=O)CCc1ccccc1	i	0.05
Cc1ccc2nc(-c3ccc(N4C(=O)CC(N5CCN(CCO)CC5)C4=O)cc3)sc2c1 (stereo unspecified)	-6.3*	-6.3
CCc1cc(SC#N)cc(C)c1N	i	/
Clc1ccc(CSc2nncn2-c2ccc3c(c2)OCCO3)cc1	-7.7*	-7.7
Cc1cccc(N2CCN(C(=O)C3(S(=O)(=O)c4ccc(Cl)cc4)CC3)CC2)c1C	-6.2*	-6.2
Cc1cc(OCC(=O)Nc2nnc(C3CC3)s2)ccc1[N+](=O)[O-]	i	1
COC(=O)c1cccnc1NC(=S)NC1CCCCC1	i	7.7*
CN(C)c1ccc(-c2nc3cnccn3c2Nc2ccc3c(c2)OCCO3)cc1	-6.4*	-6.4
Cc1cc(Cl)ccc1OCCCC(=O)NCCN1C(=O)S/C(=C\c2cccnc2)C1=O	i	/
O=C(NCc1ccc(Cl)cc1)c1ccccc1CCc1ccccc1	i	4.1
CN(CC(=O)Nc1ccc(F)cc1Cl)Cc1cccs1	i	/
CCOC(=O)N1CCc2c(sc3c2c(=O)n(Cc2ccccc2)c(=O)n3CC(=O)NCC2CCCO2)C1 (stereo unspecified)	i	0.43
O=c1c2ccccc2nc(SCc2nnc(-c3ccccc3Br)o2)n1-c1ccccc1	i	/
COc1ccc(CNC(=O)C(C#N)c2nc3ccccc3nc2N2CCCC2)cc1 (stereo unspecified)	i	/
Clc1ccc(-c2nnc(-c3ccccc3)c(-c3ccccc3)n2)cc1	-6.2*	-6.2
CCc1ccc(S(=O)(=O)NC(=S)Nc2ccccc2)cc1	i	0.85
SMILES	KCNQ2 block	KCNQ2 enhance
Cc1ccc(C)c(CSC2=NCCN2S(=O)(=O)c2ccccc2)c1	-6.3*	-6.3
CCc1nc(CN(C)C(=O)C2CCC(=O)N(Cc3cccc(F)c3)C2)no1 (stereo unspecified)	i	1.7
CCOC(=O)c1c(N)sc2c(OCC)c(Br)ccc12	i	2.1
CCOC(=O)NS(=O)(=O)c1ccc(CCNC(=O)c2cc(C)on2)cc1	i	0.45
CCc1ccc(NS(=O)(=O)c2c(C(=O)N3CCCCCC3)c(C)n(C)c2C)cc1	i	/
CC1CCCCN1C(=O)COc1ccc(F)cc1 (stereo unspecified)	i	0.89
O=[N+]([O-])c1ccc2c(c1)C=C1CCCCC1(N1CCCCC1)O2 (stereo unspecified)	-5.7*	-5.7
Cc1ccc(NS(=O)(=O)c2cc(Br)cnc2N)c(Cl)c1	i	0.02
O=C(CN1CCN(Cc2ccccc2)CC1)N1CCCc2ccccc21	i	0.64
CCCCCCC(O)(c1ccccc1)C(CN1CCOCC1)c1ccccc1 (stereo unspecified)	i	0.4
Cc1ccc(C)c(NC(=S)N2CCC(NC(=O)c3ccccc3)CC2)c1	i	/
COc1cccc(C(=O)N2CCC(n3nccc3NC(=O)CCOc3ccccc3)CC2)c1	i	0.79
O=C(c1ccccc1)N(Cc1ccccc1)Cc1ccccc1	-6.3*	-6.3
COc1ccc(N(CC(=O)Nc2ccc(C)cn2)S(=O)(=O)c2c(C)noc2C)cc1	i	/
O=C(NCC(c1ccco1)N1CCc2ccccc21)c1ccccc1F (stereo unspecified)	i	/
Cc1ccc(CNC(=O)NC2CCCCC2)cc1	i	5.1
CCOc1ccc(S(=O)(=O)Nc2ccccc2C(=O)N2CCOCC2)cc1	i	/
COc1ccc(CCNC(=O)CSc2nc(-c3ccco3)cc(C(F)(F)F)n2)cc1OC	i	0.16
CCOc1cccc(NC(=O)C2CC(=O)N(C)C(=Nc3ccccc3)S2)c1 (stereo unspecified)	i	0.08
Cc1cccc(C)c1NC(=O)c1sccc1SCc1cccc(C(F)(F)F)c1	i	/
c1cc2cc(-c3c(-c4ccc5c(c4)OCO5)noc3-c3ccsc3)ccc2[nH]1	i	/
